This is an account of results in PubChem BioAssay (EPA / NIEHS).

Several values for one entry are separate records, joined by “and”; a condition that tells them apart may be missing. Equal values may be shown once. Inconclusive results are not listed. More than one record can exist for a structure, and the calls need not agree. Activity calls are given as the source filed them. The calls were made as follows: active = hit-call score of the fitted dose curve at least 0.9, where 1 is the maximum; inconclusive = response in the unintended direction; inactive = score below 0.9.

Usually AC50 stands for the midpoint of the concentration-response curve, whichever way the signal moves.

The test deals with Agonist Androgen Response Element (ARE), AR (gene 367) (UniProt P10275). In words: OT_AR_ARELUC_AG_1440: Odyssey Thera (OT) 24-hour CHO-K1 Luciferase Assay for Agonist Androgen Response Element (ARE) (AID 2283379). How it is done: OT_AR_ARELUC_AG_1440 is a cell-based, single-readout assay that uses CHO-K1, a chinese hamster ovary cell line, with measurements taken at 24 hours after chemical dosing in a 384-well plate.OT_AR_ARELUC_AG_1440 is one of one assay component(s) measured or calculated from the OT_AR_ARELUC_AG_1440 assay. It is designed to make measurements of luciferase induction, a form of inducible reporter, as detected with bioluminescence signals by Luciferase technology.Data from the assay component OT_AR_ARELUC_AG_1440 was analyzed into 1 assay endpoint. This assay endpoint, OT_AR_ARELUC_AG_1440, was analyzed in the positive analysis fitting direction relative to DMSO as the negative control and baseline of activity. Using a type of inducible reporter, measures of receptor for gain-of-signal activity can be used to understand the reporter gene at the pathway-level as they relate to the gene AR. Furthermore, this assay endpoint can be referred to as a primary readout, because the performed assay has only produced 1 assay endpoint. To generalize the intended target to other relatable targets, this assay endpoint is annotated to the nuclear receptor intended target family, where the subfamily is steroidal.
Chain of Agonist Androgen Response Element (ARE), AR (gene 367) (P10275 whole entry, looked up): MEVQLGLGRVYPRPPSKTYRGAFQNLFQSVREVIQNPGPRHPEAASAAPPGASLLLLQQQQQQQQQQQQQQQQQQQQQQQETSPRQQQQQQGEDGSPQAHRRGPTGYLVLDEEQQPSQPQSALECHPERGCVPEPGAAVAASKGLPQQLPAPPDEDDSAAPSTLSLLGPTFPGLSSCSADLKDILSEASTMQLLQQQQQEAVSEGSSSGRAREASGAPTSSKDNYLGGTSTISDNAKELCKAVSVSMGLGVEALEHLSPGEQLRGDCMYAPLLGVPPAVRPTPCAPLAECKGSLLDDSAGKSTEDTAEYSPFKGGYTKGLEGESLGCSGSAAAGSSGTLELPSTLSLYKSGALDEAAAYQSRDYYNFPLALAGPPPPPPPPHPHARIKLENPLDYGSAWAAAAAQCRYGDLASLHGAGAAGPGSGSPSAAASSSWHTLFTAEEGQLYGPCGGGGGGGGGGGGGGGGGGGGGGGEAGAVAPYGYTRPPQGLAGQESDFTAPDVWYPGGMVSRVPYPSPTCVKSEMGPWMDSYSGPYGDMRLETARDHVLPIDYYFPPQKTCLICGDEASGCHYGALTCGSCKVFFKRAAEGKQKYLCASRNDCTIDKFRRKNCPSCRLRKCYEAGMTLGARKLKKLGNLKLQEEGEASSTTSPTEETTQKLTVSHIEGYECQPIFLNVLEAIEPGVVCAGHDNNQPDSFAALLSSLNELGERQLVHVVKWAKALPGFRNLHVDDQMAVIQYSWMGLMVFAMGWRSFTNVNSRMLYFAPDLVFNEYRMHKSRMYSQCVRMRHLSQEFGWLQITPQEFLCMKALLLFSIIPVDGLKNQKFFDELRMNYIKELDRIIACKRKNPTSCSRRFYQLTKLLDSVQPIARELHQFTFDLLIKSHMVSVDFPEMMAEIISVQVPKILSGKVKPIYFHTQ
To identify AR agonists, CHO-K1 cells are seeded into a white-walled/white-bottom 384-well plate, followed by treatment with compounds of interest or controls for 24 hours. A luciferase assay mix containing D-luciferin and ATP in PBS is then added to the cells and luminescence quantified on a Luminoskan (Thermo Scientific) luminometer. Modulation of this assay is quantified as an increase in mean luminescence intensity relative to vehicle controls. To evaluate specificity of the AR / ARE-luc assay, several known AR agonists, AR antagonists, and ER-selective compounds were also tested in 5-pt concentration-response format in a minimum of 7 assay plates. OT determined the reproducibility of DHT-induced AR/ARE-luc transcriptional activation with a total of seven 384-well plates run on 2 different days, for 24-h time frames. A minimum of 3 replicate wells were analyzed for each sample with 14 replicate wells for vehicle controls. Luminescence data were captured on the Luminoskan luminometer.
With `O=C(c1ccccc1)C1CCCCC1`, the AC50 was 527 nM (active) and the call was inactive.
As to `C[C@]12CC[C@@H]3c4ccc(O)cc4C[C@@H](CCCCCCCCCS(=O)CCCC(F)(F)C(F)(F)F)[C@H]3[C@@H]1CC[C@@H]2O` (some centres undefined), the call was inactive and the half-maximal activity concentration (AC50) was 548 nM (active).
For the compound `CSC(=O)c1cccc2nnsc12`, the outcome was inactive.
Consider `c1ccc2[nH]c(-c3cscn3)nc2c1`, for which the outcome was inactive.
For `CCCOC(=O)c1ccc(C(=O)OCCC)nc1`, the result was inactive.
Still for that read-out and setting: under `CCOC(=O)COc1cc(-n2ncc(C(F)(F)F)c(C)c2=O)c(F)cc1Cl` stands “inactive”; under `CC(C)(c1ccc(O)cc1)c1ccc(O)cc1`, “inactive”.
As to `O=C(c1ccc(O)cc1O)c1ccc(O)cc1O`, the AC50 is 722 nM (active) and 29.3 µM (active); the compound was classed as inactive.
In the case of `CCSC(=O)N(CC(C)C)CC(C)C`, the result was inactive.
On the same count and under the same terms, under `Cc1nn(C)c(Oc2ccccc2)c1C=NOCc1ccc(C(=O)OC(C)(C)C)cc1` stands “inactive”.
On the same count and under the same terms, under `CCCCOCCOCCOCc1cc2c(cc1CCC)OCO2` stands “inactive”; under `CCCN(CCC)C(=O)SCC`, “inactive”.
On to `CC1(C)C(C=C(Cl)Cl)C1C(=O)OCc1cccc(Oc2ccccc2)c1` (centres undefined), for which the result was inactive.
Consider `O=C(O)C1(C(=O)Nc2ccc(Cl)cc2Cl)CC1`, for which the compound was classed as inactive.
Still for that read-out and setting: in the case of `COC(=O)CSc1cc(N=c2sc(=O)n3n2CCCC3)c(F)cc1Cl` it was “inactive”; in that of `N#CSCSc1nc2ccccc2s1`, “inactive”.
